Molecules are shown by their SMILES. Calls of active or inactive are those of the source.

Assay [1] relates to Plasmodium falciparum Sir2 (PF13_0152, Sir2A). Kind of assay: Plasmodium falciparum Sir2A binding compounds – biochemical, small-molecule microarray, 635 nm fluorescence, primary screen (AID 1098).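 Further: score merges spot fluorescence intensity with its signal-to-noise ratio.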 The conditions noted are these: fluorescence 635 nm, higher = more signal.
The nature of assay [2]: probe aDKK1 binding to arrayed compounds – biochemical, biotinylated probe, 635/667 nm fluorescence, primary screen (AID 1099).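 Further: score merges 667nm spot fluorescence with signal to noise across triplicate slides; reference of the scale not given here.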 The conditions noted are these: small-molecule microarray, higher = more signal.
Assay [3] can be described thus: probe aCHRDL2 binding to arrayed compounds – biochemical, biotinylated probe, 635/667 nm fluorescence, primary screen (AID 1100). As to conditions: small-molecule microarray, higher = more signal.
Assay [4] can be described thus: change in splice reporter luminescence, either direction, cell-based, HEK293, spliceosome inhibition project, primary screen (AID 1101).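 Further: HEK293 cells carrying a splicing-competent luciferase reporter gene; test concentration not given here.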 As to conditions: HEK293 splicing luciferase reporter, 24 h, higher = more signal, called active from +8 up or from −8 down.
Assay [5] deals with Fibroblast growth factor 10 (Homo sapiens) (UniProt O15520). Kind of assay: compounds binding fibroblast growth factor 10 – biochemical, small-molecule microarray, 635 nm fluorescence, primary screen (AID 1102). As to conditions: FGF10 binding, fluorescence 635 nm, higher = more signal.
Assay [6] deals with glycogen synthase kinase-3 (GSK3A per assay name; protocol says GSK3B). Kind of assay: compounds binding glycogen synthase kinase-3 – biochemical, small-molecule microarray, 635 nm fluorescence, GSK3A, primary screen (AID 1103). Further: the record names both GSK3A and GSK3B. As to conditions: fluorescence 635 nm, higher = more signal.
The target in assay [7] is Epidermal growth factor receptor (Homo sapiens) (UniProt P00533). Kind of assay: compounds binding epidermal growth factor receptor – biochemical, small-molecule microarray, 635 nm fluorescence, primary screen (AID 1104).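 Further: score merges 667 nm emission intensity with spot signal to noise over triplicate slides.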 The conditions noted are these: EGFR binding, higher = more signal.
Assay [8] addresses Follistatin-related protein 3 (Homo sapiens) (UniProt O95633). Kind of assay: compounds binding follistatin-related protein 3 – biochemical, small-molecule microarray, 635 nm fluorescence, primary screen (AID 1105).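 Further: score merges emission near 667 nm and signal to noise per printed spot across three slides.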 The conditions noted are these: FSTL3 binding, higher = more signal.
Assay [9] addresses Dickkopf-related protein 1 (Homo sapiens) (UniProt O94907). Kind of assay: small molecules binding DKK1 protein – biochemical, small-molecule microarray, 635 nm fluorescence scan, primary screen (AID 1106).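 Further: score merges emission near 667 nm with signal to noise over three replicate slides.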 As to conditions: higher = more signal.
Assay [10] deals with Inhibin beta A chain (activin A). Kind of assay: small molecules binding activin A – biochemical, small-molecule microarray, 635 nm fluorescence scan, primary screen (AID 1107).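 Further: mouse activin A protein probed at 4.33 µg/mL on printed slides; score merges bound-protein fluorescence near 667 nm with spot signal-to-noise.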 As to conditions: INHBA, higher = more signal.

Sequence of Dickkopf-related protein 1 (Homo sapiens) (O94907 whole entry, looked up): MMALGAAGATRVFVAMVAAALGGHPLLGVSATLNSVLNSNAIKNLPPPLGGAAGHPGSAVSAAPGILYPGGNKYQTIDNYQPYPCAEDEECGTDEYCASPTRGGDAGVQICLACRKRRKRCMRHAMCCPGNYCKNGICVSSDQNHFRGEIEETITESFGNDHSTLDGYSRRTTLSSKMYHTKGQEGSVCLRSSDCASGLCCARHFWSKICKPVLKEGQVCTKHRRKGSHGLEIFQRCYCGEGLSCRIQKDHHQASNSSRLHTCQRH
Sequence of Fibroblast growth factor 10 (Homo sapiens) (O15520 whole entry, looked up): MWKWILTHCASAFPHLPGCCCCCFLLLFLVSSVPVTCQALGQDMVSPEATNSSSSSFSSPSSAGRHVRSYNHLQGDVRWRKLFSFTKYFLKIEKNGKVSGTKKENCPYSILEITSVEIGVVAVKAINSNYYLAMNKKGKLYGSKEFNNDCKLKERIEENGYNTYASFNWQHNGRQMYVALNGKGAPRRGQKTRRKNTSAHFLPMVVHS
Sequence of Epidermal growth factor receptor (Homo sapiens) (P00533 whole entry, looked up): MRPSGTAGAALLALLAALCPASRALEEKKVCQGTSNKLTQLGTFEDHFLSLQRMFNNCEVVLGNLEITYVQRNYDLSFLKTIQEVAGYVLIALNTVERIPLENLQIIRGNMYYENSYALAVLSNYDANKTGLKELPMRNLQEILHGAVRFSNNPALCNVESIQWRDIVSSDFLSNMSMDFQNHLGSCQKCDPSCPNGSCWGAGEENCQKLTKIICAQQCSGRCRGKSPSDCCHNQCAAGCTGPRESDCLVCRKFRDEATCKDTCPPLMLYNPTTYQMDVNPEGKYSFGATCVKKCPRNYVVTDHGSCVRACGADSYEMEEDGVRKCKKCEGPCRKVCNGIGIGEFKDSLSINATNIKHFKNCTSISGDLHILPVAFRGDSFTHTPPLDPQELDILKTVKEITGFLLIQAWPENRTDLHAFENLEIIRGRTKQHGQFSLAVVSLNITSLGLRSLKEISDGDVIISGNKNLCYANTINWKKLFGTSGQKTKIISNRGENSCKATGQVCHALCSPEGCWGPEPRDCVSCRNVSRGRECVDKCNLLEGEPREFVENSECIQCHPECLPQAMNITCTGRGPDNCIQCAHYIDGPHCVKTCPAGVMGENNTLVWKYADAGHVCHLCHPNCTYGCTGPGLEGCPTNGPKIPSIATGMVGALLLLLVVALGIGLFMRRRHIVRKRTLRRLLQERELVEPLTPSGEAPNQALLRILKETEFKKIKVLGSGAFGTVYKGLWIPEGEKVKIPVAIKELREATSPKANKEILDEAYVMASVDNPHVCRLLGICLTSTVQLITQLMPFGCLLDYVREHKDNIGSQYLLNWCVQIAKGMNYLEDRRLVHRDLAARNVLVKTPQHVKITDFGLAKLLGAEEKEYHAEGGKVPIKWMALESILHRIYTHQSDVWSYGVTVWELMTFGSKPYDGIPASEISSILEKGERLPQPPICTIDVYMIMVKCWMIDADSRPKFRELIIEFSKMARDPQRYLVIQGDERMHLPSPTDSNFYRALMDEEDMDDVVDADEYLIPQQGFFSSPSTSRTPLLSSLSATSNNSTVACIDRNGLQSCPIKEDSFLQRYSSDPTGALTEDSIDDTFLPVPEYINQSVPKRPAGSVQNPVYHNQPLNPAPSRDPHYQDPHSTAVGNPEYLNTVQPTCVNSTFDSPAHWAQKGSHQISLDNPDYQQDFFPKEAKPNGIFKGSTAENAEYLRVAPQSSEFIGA
Sequence of Follistatin-related protein 3 (Homo sapiens) (O95633 whole entry, looked up): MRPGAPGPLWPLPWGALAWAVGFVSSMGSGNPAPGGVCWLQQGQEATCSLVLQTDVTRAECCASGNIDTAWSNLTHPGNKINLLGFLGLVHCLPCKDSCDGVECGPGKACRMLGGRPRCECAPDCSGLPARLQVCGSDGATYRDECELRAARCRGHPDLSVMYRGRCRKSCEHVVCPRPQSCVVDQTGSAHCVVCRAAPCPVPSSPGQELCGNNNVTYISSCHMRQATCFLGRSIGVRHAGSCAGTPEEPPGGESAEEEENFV

On to `CCCC[C@@H]1C[C@H]1[C@@H](NC(=O)c1ccco1)c1ccc(Cl)cc1`, for which the composite z-score was 0.428 in assay [1]; 0.807 in [2]; 1.03 in [3]; 0.438 in assay [5]; 1.15 in assay [6]; -0.0272 in assay [7]. Also, the composite z-score in assay [8] amounted to 0.0636; in assay [9] it was 0.461; in [10], 0.89. Also, in assay [4], the z-score was -0.659 (inactive).
As to `CN1C(=O)C2C=CC(C(O)C3CCCCC3)N(Nc3ccc([N+](=O)[O-])cc3[N+](=O)[O-])C2C1=O` (stereo not given), the composite z-score in assay [1] turned out to be 0.912; in [2], 0.778; in [3], 0.906; in assay [5] it was 0.911; in assay [6] it was 0.323; in [7] it was 0.374. Besides, the composite z-score in [8] was 1.29; in assay [9], -0.33; in assay [10], 0.738. Further, the z-score in assay [4] is 1.84 (inactive).
On to `C=CCN(Cc1ccccc1)C(=O)C(c1cccs1)N(CCOCCO)C(=O)/C=C\C(=O)O` (stereo not given), for which the composite z-score in assay [1] was 0.342; in assay [2] it was 0.179; in assay [3], 0.251; in [5], -2.23; in assay [6], -0.869; in [7], -2.04. Moreover, the composite z-score in [8] was -1.27; in [9] it was -2.6; in assay [10], -2.43. For the same compound, in assay [4], the z-score is -1.62 (inactive).
On to `CN1C(=O)C2C=CC(C(O)Cc3ccccc3)N(Nc3ccccc3)C2C1=O` (stereo not given), for which the composite z-score was 0.36 in [1]; 0.645 in assay [2]; 0.898 in [3]; 0.235 in assay [5]; -0.442 in assay [6]; -0.389 in assay [7]. Besides, the results for the composite z-score in assay [8], in assay [9] and in assay [10] were -0.0978, -0.549 and 0.437, respectively. Also, in assay [4], the z-score was -0.00929 (inactive).
Regarding `O=C1NC(=O)C2C1C=CC(C(O)c1ccccc1)N2Nc1ccc(Cl)cc1Cl` (stereo not given), the composite z-score stood at 1.62 in [1]; 0.394 in [2]; 0.914 in assay [3]; 1.14 in assay [5]; 1.27 in assay [6]; 0.531 in assay [7]. Moreover, the composite z-score in assay [8] is 1.27; in [9], -0.0035; in assay [10], 0.705. In addition, the z-score in [4] is -1.36 (inactive).
On to `COc1ccc([Si](C)(C)[C@H]2[C@H](CC(=O)N3CCC[C@H]3CO)O[C@@]3(C(=O)N(Cc4cccc(N5C(=O)c6cccc7cccc5c67)c4)c4ccccc43)[C@@H]2C)cc1`, for which the composite z-score in assay [1] is 1.45; in assay [2], -0.109; in assay [3], -0.098; in assay [5], 1.29; in assay [6] it was 0.483; in [7] it was 0.761. For the same compound, the values for the composite z-score in assay [8], in assay [9] and in [10] were 1.25, 0.892 and 0.459, respectively. Further, the z-score in [4] is 0.685 (inactive).
As to `CN1C(=O)C2C=CC(C(O)c3ccc(I)cc3)N(N3CCCCC3)C2C1=O` (stereo not given), the composite z-score in assay [1] came out at 1.36; in assay [2], 0.382; in [3], 1.21; in assay [5], 1.07; in assay [6], 0.354; in [7] it was 0.396. The values for the composite z-score in assay [8], in assay [9] and in assay [10] were 1.34, -0.147 and 0.72, respectively. Further, in [4], the z-score is 1.18 (inactive).
`COCCCNC(=O)[C@@]1(Cc2ccccc2)N=C(c2ccc(OCCCO)cc2)O[C@H]1c1ccccc1`: the composite z-score is 1.19 in [1]; 1.22 in assay [2]; 1.28 in assay [3]; 0.849 in [5]; 1.02 in assay [6]; -0.804 in assay [7]. The composite z-score in assay [8] was -0.569; in assay [9], -0.728; in [10] it was 1.01. Further, the z-score in [4] was 0.272 (inactive).
Turning to `O=C1O[C@H](c2ccccc2)[C@H](c2ccccc2)N2[C@H]1[C@@H](C(=O)N1CCN(c3ncccn3)CC1)[C@]1(C(=O)Nc3ccc(C#CC4=CCCCC4)cc31)[C@H]2c1ccc(O)cc1`, the composite z-score in [1] was 0.789; in [2], -0.0869; in assay [3] it was 0.566; in assay [5] it was 0.76; in assay [6], 0.754; in [7] it was 0.442. In addition, the composite z-score in assay [8] was 0.738; in assay [9], -0.0441; in assay [10] it was -0.0074. For the same compound, in assay [4], the z-score was -0.725 (inactive).
As for `CC(C)C[C@H]1NC(=O)[C@@]23C(=O)N[C@@H](Cc4ccccc4)C2[C@H](C)[C@@]2(C)O[C@H]2C3/C=C/C/C=C\CNC(=O)[C@H](Cc2ccccc2)NC1=O` (stereo not given in full), the composite z-score in [1] was 0.777; in assay [2], -0.283; in assay [3], -0.471; in [5], 0.903; in assay [6], 0.47; in assay [7], 0.447. Besides, the composite z-score in assay [8] came out at 0.816; in assay [9], 0.599; in [10], 0.867. The z-score in [4] is 0.000958 (inactive).
For the compound `COCCCNC(=O)C1N=C(c2ccc(OCCCO)cc2)N(c2ccccc2)O1` (stereo not given), the composite z-score is 0.87 in assay [1]; 0.0045 in assay [2]; 0.203 in assay [3]; 1.3 in [5]; 0.781 in assay [6]; 0.241 in [7]. Besides, the composite z-score in [8] was 0.784; in assay [9], 0.383; in [10], -0.6. Besides, the z-score in [4] is -0.27 (inactive).
Turning to `O=C1OCCC=C[C@H]2OC34C=CCN(CCN5CCOCC5)C(=O)[C@H]3N(CCCCCCO)C(=O)[C@@H]4C12` (stereo not given in full), the composite z-score in [1] is 0.813; in [2], -0.5; in [3] it was -0.35; in assay [5] it was -0.306; in assay [6] it was -0.225; in [7] it was -0.71. The figures for the composite z-score in [8], in assay [9] and in assay [10] were -0.351, -0.292 and 0.191, respectively. The z-score in assay [4] is 0.418 (inactive).
For the compound `CCOC(=O)C[C@H]1[C@H](OC(=O)c2cc3ccccc3oc2=O)[C@@H](NC(=O)Cc2ccc(OC)cc2)c2cc(OCCCO)ccc2N1C(=O)c1ccccc1`, the composite z-score in assay [1] was 0.39; in assay [2], -0.351; in [3], -0.355; in assay [5], 0.458; in assay [6], 0.0878; in assay [7], 0.436. Further, the values for the composite z-score in assay [8], in assay [9] and in assay [10] were 0.23, 0.313 and 0.726, respectively. Moreover, the z-score in assay [4] was -0.854 (inactive).
As for `[N-]=[N+]=NCc1ccccc1[C@@H]1OC(c2ccc(OCCCO)cc2)=N[C@]1(Cc1ccccc1N=[N+]=[N-])C(=O)N1CCOCC1`, the composite z-score in assay [1] was determined as 0.814; in [2], 1.22; in [3], 1.35; in assay [5] it was 1.33; in [6], 1.3; in assay [7] it was 0.248. Moreover, the results for the composite z-score in assay [8], in assay [9] and in assay [10] were 0.783, 0.231 and 0.73, respectively. For the same compound, the z-score in assay [4] was 0.783 (inactive).
For `CC(C)C[C@@H]1NC(=O)[C@H]2C[C@@H](C(=O)NCCCCCCN)[C@@H](c3ccc(O)cc3)N2C1=O`, the composite z-score in [1] turned out to be 1.59; in assay [2], 1.06; in assay [3] it was 0.808; in [5], 0.23; in [6], 0.247; in assay [7], 0.106. The composite z-score in assay [8] was determined as 0.69; in [9], 0.731; in assay [10] it was 1.23. Moreover, the z-score in assay [4] was 0.823 (inactive).
Turning to `CC(=O)n1cc(C(O)C2C=CC3C(=O)N(C)C(=O)C3N2Nc2ccccc2)c2ccccc21` (stereo not given), the composite z-score in [1] was determined as 0.511; in assay [2], 0.906; in assay [3], 1.18; in assay [5] it was 1.17; in assay [6], 0.292; in assay [7] it was 1.27. For the same compound, the composite z-score in [8] amounted to 1.4; in [9], 1.02; in [10], 1.79. In addition, the z-score in assay [4] is 1.45 (inactive).

Values taken from PubChem BioAssay.
